In the library only some 12% were active in any assay of this set; here they are far more common.
BAZ2B block = BAZ2B (human) inhibition; AlphaScreen BAZ2B-H3K14Ac peptide displacement; Potency, µM (doses to about 114 µM), without a hit: top-dose activity change, negative = inhibition, usual class: inhibitors; 360,000 compounds, 4.4% hits; AID 504333; note: % is set by controls: 0 for no effect and ±100 for the full control effect; nearly all actives have a fitted effect of over 60% in size
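Inhibition is scored as reduced AlphaScreen emission. The BAZ2B/b-H3(5-23)K14Ac complex (50 nM each) in PBS pH 7.4, 0.01% Tween-20 meets compound (up to 110 uM) for 30 min at RT before bead addition.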
JMJD2A Tudor inh = JMJD2A Tudor domain (human) inhibition; 390,000 compounds, 4.4% hits; Potency, µM (highest dose often 114 µM), inactives show top-dose activity change, negative = inhibition, hits mostly inhibitors; O75164; AID 504339; AlphaScreen JMJD2A-Tudor / H3K4me3 peptide binding; note: % is set by controls: 0 for no effect and ±100 for the full control effect; nearly all actives have a fitted effect of over 50% in size
Target sequence (O75164 whole entry, looked up, the tested form may be a part): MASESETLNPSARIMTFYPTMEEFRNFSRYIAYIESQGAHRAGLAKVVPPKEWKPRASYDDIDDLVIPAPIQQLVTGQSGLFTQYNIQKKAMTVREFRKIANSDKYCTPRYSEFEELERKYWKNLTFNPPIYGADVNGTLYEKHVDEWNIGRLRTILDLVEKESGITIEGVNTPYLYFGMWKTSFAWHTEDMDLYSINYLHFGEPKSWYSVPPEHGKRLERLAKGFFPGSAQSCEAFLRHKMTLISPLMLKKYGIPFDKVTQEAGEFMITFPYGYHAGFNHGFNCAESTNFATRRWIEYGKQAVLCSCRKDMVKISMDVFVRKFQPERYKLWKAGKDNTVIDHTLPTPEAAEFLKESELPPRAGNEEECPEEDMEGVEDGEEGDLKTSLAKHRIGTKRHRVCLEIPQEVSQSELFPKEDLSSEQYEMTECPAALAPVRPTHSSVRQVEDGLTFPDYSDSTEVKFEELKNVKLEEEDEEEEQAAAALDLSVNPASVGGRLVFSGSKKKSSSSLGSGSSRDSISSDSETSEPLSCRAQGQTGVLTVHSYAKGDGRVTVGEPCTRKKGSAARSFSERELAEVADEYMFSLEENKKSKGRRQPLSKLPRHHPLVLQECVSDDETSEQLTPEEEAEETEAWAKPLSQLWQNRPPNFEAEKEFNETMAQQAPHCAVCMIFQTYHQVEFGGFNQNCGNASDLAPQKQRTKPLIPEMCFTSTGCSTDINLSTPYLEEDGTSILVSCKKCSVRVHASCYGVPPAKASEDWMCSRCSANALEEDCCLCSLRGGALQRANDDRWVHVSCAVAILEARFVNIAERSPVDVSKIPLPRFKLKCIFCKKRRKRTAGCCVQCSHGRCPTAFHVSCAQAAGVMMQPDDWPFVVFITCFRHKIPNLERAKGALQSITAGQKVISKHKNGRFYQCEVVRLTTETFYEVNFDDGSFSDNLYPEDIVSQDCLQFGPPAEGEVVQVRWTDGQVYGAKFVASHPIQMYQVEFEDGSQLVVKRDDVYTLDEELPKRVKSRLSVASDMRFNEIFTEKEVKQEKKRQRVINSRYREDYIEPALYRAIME
Sfp inh = blocks B. subtilis Sfp PPTase activity; Biochemical Sfp PPTase activity, qHTS; Potency, µM, without a hit: largest response in the series, negative = inhibition, most hits filed as inhibitors; 310,000 compounds, 3.5% hits; AID 1490;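 note: the enzyme is Sfp with the accession as filed and its product quenches rhodamine fluorescence; 0% = enzyme reaction without inhibitor and -100% = no enzyme wells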
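Reaction rates are the 30-min fluorescence difference (ex 525, em 598 nm) in wells containing 15 nM Sfp, 5 uM rhodamine-CoA and 12.5 uM BHQ-2-YbbR at pH 7.6 with 10 mM MgCl2.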
HP1b chromo inh = blocks HP1-beta chromodomain binding to methylated histone tails; AlphaScreen HP1-beta / biotin-H3K9me3 peptide binding; Potency, µM (series often up to 114 µM), for inactives: top-dose activity change, negative = inhibition, most hits filed as inhibitors; 390,000 compounds, 0.56% hits; AID 540317; note: nearly all actives have a fitted effect of over 70% in size
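HP1-beta protein (50 nM final) preincubated 30 min at room temperature with biotinylated H3(1-18)K9me3 peptide (50 nM) in PBS pH 7.4, 0.01% Tween-20, then compound added for 30 min. AlphaScreen streptavidin donor/nickel chelate acceptor beads (10 ug/mL final), 30 min dark, luminescence read.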
G9a block = inhibitors of human histone lysine methyltransferase G9a; Q96KQ7; 350,000 compounds, 8.8% hits; G9a H3K9 monomethylation, AlphaScreen, 2 h; Potency, µM (series often up to 102 µM), for inactives: top-dose activity, negative = inhibition, most hits filed as inhibitors; AID 504332; note: % is set by controls: 0 for no effect and ±100 for the full control effect; nearly all actives have a fitted effect of over 75% in size
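Quantitative HTS format: methyltransferase activity on a biotin-tagged H3K9 peptide is measured by AlphaScreen, using a rabbit anti-monomethyl-H3K9 antibody with streptavidin donor and anti-IgG acceptor beads. Final levels are 20 nM enzyme, 500 nM peptide, 20 uM SAM; 2 h RT.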
Starred values were filed as active, the others as inactive; [ ] = another dose, or the depositor's remark. Calls come from the whole dose curve; as a rule, active = well fitted curve in the direction sought with a large enough effect; inconclusive = small, poorly fitted or top-dose-only effect, or another doubt; inactive = no such curve, though single readings can be large; an effect the other way counts as inactive or inconclusive. Potency is the fitted concentration of half-maximal effect.

Screening CC(=O)N1CCC2(CC1)OC(=O)C(C)=C2C(=O)NCc1cccc(Cl)c1 returned BAZ2B block 2.5%, JMJD2A Tudor inh -4.2%, HP1b chromo inh -11.6% and G9a block 9.8%[59 µM].
For Cc1ccc(F)cc1NC(=O)Cn1c(=O)nc(-c2ccccc2F)c2cc(Cl)ccc21 the results were BAZ2B block -11.9%, JMJD2A Tudor inh 1.3%, HP1b chromo inh 45.9% and G9a block -14.4%[12.7 µM].
`COc1ccc(NC(=O)CSc2nnc(C3CC3)n2N)cc1` gave BAZ2B block 0.5%, JMJD2A Tudor inh -13.4%, Sfp inh -2.0%, HP1b chromo inh 31.9% and G9a block 41.7%[12.7 µM].
`COC(=O)/C(=C/c1ccco1)NC(=O)c1ccccc1` gave BAZ2B block -17.2%, JMJD2A Tudor inh -12.0%, Sfp inh -1.8%, HP1b chromo inh 27.8% and G9a block inconclusive.
`CCC(CC)c1nnc(NC(=O)CCS(=O)(=O)Cc2ccccc2)s1` gave BAZ2B block 1.2%, JMJD2A Tudor inh -13.7%, Sfp inh 63.1µM*, HP1b chromo inh 6.2% and G9a block 17.8µM*.
For Cc1cccc(NC(=O)CCC(=O)OCc2ccc(Br)cc2)c1 the results were BAZ2B block 45.9%, JMJD2A Tudor inh 4.2%, Sfp inh -1.9%, HP1b chromo inh 35.2% and G9a block 40.5%[59 µM].
Cc1ccc2nc(NC(=O)CSCc3ccccc3)sc2c1 was read as BAZ2B block 1.8%, JMJD2A Tudor inh -7.8%, Sfp inh 1.1%, HP1b chromo inh 50.8% and G9a block inconclusive.
C=C(C)C(=O)Nc1cccc(C2=NOC3(C2)C[C@@H](C(N)=O)N(C(=O)c2cc([N+](=O)[O-])cc([N+](=O)[O-])c2)C3)c1 (stereo partly drawn) was read as BAZ2B block 28.2µM*, JMJD2A Tudor inh 28.2µM*, Sfp inh 2.7%, HP1b chromo inh 20µM* and G9a block inconclusive.
Cc1ccc2[nH]c(=S)cc(C)c2c1 was read as BAZ2B block 3.7%, JMJD2A Tudor inh -13.9%, Sfp inh inconclusive, HP1b chromo inh 37.3% and G9a block -24.0%[59 µM].
For C=CCC[C@H](Cc1ccc(F)cc1)C(=O)OC[C@@H](NC(=O)[C@H](CC=C)CC(=O)NCCO)C(C)(C)C the results were JMJD2A Tudor inh -2.9% and HP1b chromo inh 38.7%.
CCCN(CCC)C(=O)Cn1c(=O)n(-c2cccc(OC)c2)c(=O)c2c3c(sc21)CCCC3 was read as BAZ2B block 2.3%, JMJD2A Tudor inh -12.3%, HP1b chromo inh 23.8% and G9a block -1.5%[59 µM].
Nc1nc2sc3c(c2cc1C(=O)NCC(=O)O)CCCC3 was read as BAZ2B block -13.9%, JMJD2A Tudor inh -11.7%, Sfp inh -12.7%, HP1b chromo inh 35.3% and G9a block inconclusive.
Screening O=C(Nc1ccccc1)OCCN1CCN(Cc2ccccc2)CCC1=O returned BAZ2B block -6.2%, JMJD2A Tudor inh 3.5%, Sfp inh 10.3%, HP1b chromo inh 25.1% and G9a block -15.7%.
For C#CCOCCOCCOCCNc1nc(N2CCN(C(=O)CCCCCCCCCCNC(=O)[C@H]([C@@H](C)CC)n3cc(CCCCN=C(N)N)nn3)CC2)nc(N2CCN(C(=O)CCCCCCCCCCNC(=O)[C@H](CCCN=C(N)N)n3cc(C[C@@H](C)CC)nn3)CC2)n1 the results were BAZ2B block 50.1µM* and G9a block 2.1%[2.33 µM].
Screening CC(=O)NCCC(=O)Nc1cc(S(=O)(=O)N2CCCCC2)ccc1N1CCN(C)CC1 returned BAZ2B block 10.1%, JMJD2A Tudor inh inconclusive, HP1b chromo inh 5.7% and G9a block 50.1µM*.
`O=C(Nc1ccc(-c2nc3cc(NC(=O)c4cccs4)ccc3o2)cc1)c1cccs1` gave BAZ2B block 18.5%, JMJD2A Tudor inh -4.4%, Sfp inh 12.0%, HP1b chromo inh 21.0% and G9a block -14.4%[0.0925 µM].
`Cc1ccc(NCc2cccnc2)c(Br)c1` gave BAZ2B block 79.4µM*, JMJD2A Tudor inh 3.16µM*, Sfp inh -25.8%, HP1b chromo inh inconclusive and G9a block 14.1µM*.
Screening Cn1nccc1C(=O)NC(=S)Nc1sc2c(c1C#N)CCCCC2 returned BAZ2B block -4.0%, JMJD2A Tudor inh -9.3%, Sfp inh -17.3%, HP1b chromo inh 14.4% and G9a block 50.1µM*.
For COc1ccc(N(C)C(=O)Nc2ccc3nsnc3c2)cc1 the results were BAZ2B block -12.3%, JMJD2A Tudor inh -2.8%, Sfp inh 16.7%, HP1b chromo inh 52.6% and G9a block -30.3%.
Screening CCc1ccc2[nH]c(C(=O)Nc3ccc(C)c(F)c3)cc2c1 returned BAZ2B block -5.6%, JMJD2A Tudor inh -14.4%, Sfp inh 11.5%, HP1b chromo inh 32.1% and G9a block 6.6%[2.33 µM].
`Cc1cc(C)cc(C(=O)NCC(=O)OCC(=O)N(C)c2ccccc2)c1` gave JMJD2A Tudor inh 50.1µM*, Sfp inh 12.0%, HP1b chromo inh -1.8% and G9a block 5.5%.
Screening Cc1ccc(S(=O)(=O)N2CC(O)CC2C(=O)OCc2nc3sc(C)c(C)c3c(=O)[nH]2)cc1 (stereo not drawn) returned BAZ2B block -1.6%, JMJD2A Tudor inh 0.4%, Sfp inh 14.4%, HP1b chromo inh 27.0% and G9a block 3.98µM*.
`Cc1cnc(C(=O)Nc2nnc(C3CC3)s2)cn1` gave BAZ2B block inconclusive, JMJD2A Tudor inh -7.4%, Sfp inh inconclusive, HP1b chromo inh 16.9% and G9a block 5.62µM*.
Screening O=C(CSc1nc2ccccc2c(=O)n1Cc1ccco1)NCc1ccco1 returned BAZ2B block inconclusive, JMJD2A Tudor inh 56.2µM*, Sfp inh inconclusive, HP1b chromo inh -11.9% and G9a block inconclusive.
For CS(=O)(=O)N1CCC2(CC1)CN(C(=O)Nc1cccc(F)c1)C2 the results were Sfp inh 35.9% and G9a block -0.8%[12.7 µM].
`C/C=C\C=C/C(=O)Nc1cccc(C2=NOC3(C2)C[C@@H](C(N)=O)N(C(=O)COc2ccc(Cl)cc2)C3)c1` (stereo partly drawn) gave BAZ2B block inconclusive, JMJD2A Tudor inh 70.8µM*, Sfp inh 20µM*, HP1b chromo inh inconclusive and G9a block inconclusive.
For CC1CC(OCC(O)C[N+]2(C)CCOCC2)CC(C)(C)C1 (stereo not drawn) the results were BAZ2B block 11.3%, JMJD2A Tudor inh -2.1%, Sfp inh 5.6%, HP1b chromo inh inconclusive and G9a block 39.8µM*.
For Cc1ccc(N2CCN(c3ncccc3[N+](=O)[O-])CC2)c(C)c1 the results were BAZ2B block 28.2µM*, JMJD2A Tudor inh 39.8µM*, Sfp inh 0.8%, HP1b chromo inh inconclusive and G9a block 17.8µM*.
N#C/C(=C\c1ccc(-c2ccccc2[N+](=O)[O-])o1)C(=O)N1CCOCC1 was read as BAZ2B block inconclusive, JMJD2A Tudor inh -27.6%, Sfp inh 12.2%, HP1b chromo inh 10.5% and G9a block inconclusive.
Screening CN(C)c1cccc2c1c(NC(=O)Nc1ccccc1)nn2C returned BAZ2B block -33.2%, JMJD2A Tudor inh inconclusive, Sfp inh -3.4%, HP1b chromo inh 10.0% and G9a block 35.5µM*.
`Cc1cc2c(s1)c1cnn(Cc3cccc4cccnc34)c(=O)c1n2C` gave JMJD2A Tudor inh -24.0%.
COC(=O)C(NNc1ccccc1)(NC(=O)c1cccc(F)c1)C(F)(F)F (stereo not drawn) was read as BAZ2B block inconclusive, JMJD2A Tudor inh -11.4%, Sfp inh inconclusive, HP1b chromo inh 34.9% and G9a block 2.24µM*.
For Cc1ccc2nc(-c3ccncc3)c(Nc3ccc(C(C)C)cc3)n2c1 the results were BAZ2B block -11.2%, JMJD2A Tudor inh -16.1%, HP1b chromo inh 33.6% and G9a block -6.6%[59 µM].

High-throughput results (PubChem)
